TDP1 block: blocks human tyrosyl-DNA phosphodiesterase 1; Potency, µM (doses to about 130 µM), inactives show top-dose activity change, negative = inhibition, usual class: inhibitors; recombinant TDP1, AlphaScreen DNA substrate cleavage; 350,000 compounds, 0.28% hits; AID 485290; further: potency means the concentration at half of the fitted maximal effect; nearly all actives have a fitted effect of over 40% in size
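Recombinant E. coli-expressed Tdp1 (1 nM) preincubated with compound 15 min at RT, then 5'-biotin/3'-phosphotyrosine-FITC DNA substrate (15 nM) added for 5 min. AlphaScreen beads (10 ug/ml) added, 10 min RT; tyrosine-FITC cleavage read as signal loss.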
CtBP-E1A blk: CtBP/E1A binding inhibition; AlphaScreen GST-E1A/His-CtBP binding, 1536-well; hits give low values; activity change, % (concentration not given with the values); 340,000 compounds, 0.49% hits; in the data active means activity change below about -65%; inconclusive means mostly about -30% to -63%
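Steps: dispense buffer (Tris pH 8.0, NaCl 300 mM, TCEP 1 mM, BSA, Tween 20); add 5X protein mix (GST-E1A, His-CtBP, 125 nM each); pin 23 nL compound; 2 h at 37 °C, dark; add 5X beads (50 ug/mL); 1 h; read.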
TDP1 cell CPT: growth inhibition of DT40 Tdp1-/-;hTDP1 cells with camptothecin (screen for TDP1 inhibitors) | chicken DT40 Tdp1-/-;hTDP1 cells + 20 nM CPT, ATP luminescence, 48 h | Potency, µM (top dose mostly 46.2 µM), for inactives: at the top dose activity change, negative = growth inhibition, actives largely listed as inhibitors | 420,000 compounds, 12% hits | AID 686979; further: potency means the concentration at half of the fitted maximal effect; nearly all actives have a fitted effect of over 55% in size
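Chicken DT40 Tdp1-/- cells stably complemented with human TDP1 were seeded at 400 cells/well in medium containing 20 nM camptothecin, exposed to pin-transferred compounds, and grown at 37 °C for at least 48 hr. Viability was read as ATP luminescence.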
IL-1B inflam inh: blocks inflammasome-driven IL-1 beta release; THP-1 LPS/ATP IL-1B secretion, AlphaLISA, 16 h; hits give low values; activity change, % at 57.5 µM; 360,000 compounds, 4.7% hits; in the data active means activity change below about -50%; inconclusive means mostly about -30% to -49%
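Secreted IL-1B measured by AlphaLISA bead assay after 16 h compound exposure of THP-1 cells; compounds (final up to 57.5 uM) added 1 h before LPS (250 ng/mL) and ATP (1.25 mM) stimulation; lower signal means less secretion.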
TDP1 cell noCPT: qHTS for Inhibitors of human tyrosyl-DNA phosphodiesterase 1 (TDP1): qHTS in cells in absence of CPT; DT40 Tdp1-/- hTDP1 cells, no CPT, ATP luminescence, 48 h; 420,000 compounds, 15% hits; AID 686978, 2013; Potency, µM (top dose mostly 46.2 µM), inactives show at the top dose activity change, negative = growth inhibition, actives largely listed as inhibitors; further: potency means the concentration at half of the fitted maximal effect; nearly all actives have a fitted effect of over 55% in size
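Growth of hTDP1-complemented DT40 Tdp1-knockout cells is measured by ATP luminescence after at least 48 hr compound exposure at 37 °C, with DMSO substituting for the 20 nM CPT used in the parallel screen.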
Six1-Eya2 blk: inhibitors of human Six1/Eya2 interaction; 360,000 compounds, 0.56% hits; Q15475+O00167; AID 651725; AlphaScreen GST-Six1/His-Eya2 binding, biochemical; hits give low values; activity change, % (concentration not given with the values); in the data active means activity change below about -65%; inconclusive means mostly about -30% to -63%
Target sequence (O00167 whole entry, looked up): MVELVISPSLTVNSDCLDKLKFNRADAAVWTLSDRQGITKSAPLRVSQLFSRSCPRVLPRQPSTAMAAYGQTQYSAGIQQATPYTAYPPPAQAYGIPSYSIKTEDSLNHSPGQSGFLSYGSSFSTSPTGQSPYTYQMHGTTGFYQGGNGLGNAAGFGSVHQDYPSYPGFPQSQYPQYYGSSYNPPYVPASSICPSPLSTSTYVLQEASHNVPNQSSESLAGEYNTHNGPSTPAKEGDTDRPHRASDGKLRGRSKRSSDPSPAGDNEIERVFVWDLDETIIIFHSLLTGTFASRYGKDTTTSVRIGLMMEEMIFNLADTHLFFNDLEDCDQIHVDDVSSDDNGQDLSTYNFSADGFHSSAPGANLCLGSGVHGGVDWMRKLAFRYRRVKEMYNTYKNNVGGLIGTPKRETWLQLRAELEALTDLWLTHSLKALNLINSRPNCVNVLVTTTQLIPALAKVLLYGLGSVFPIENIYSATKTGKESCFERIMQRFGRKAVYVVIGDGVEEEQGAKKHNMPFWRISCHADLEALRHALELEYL
Target sequence (Q15475 whole entry, looked up): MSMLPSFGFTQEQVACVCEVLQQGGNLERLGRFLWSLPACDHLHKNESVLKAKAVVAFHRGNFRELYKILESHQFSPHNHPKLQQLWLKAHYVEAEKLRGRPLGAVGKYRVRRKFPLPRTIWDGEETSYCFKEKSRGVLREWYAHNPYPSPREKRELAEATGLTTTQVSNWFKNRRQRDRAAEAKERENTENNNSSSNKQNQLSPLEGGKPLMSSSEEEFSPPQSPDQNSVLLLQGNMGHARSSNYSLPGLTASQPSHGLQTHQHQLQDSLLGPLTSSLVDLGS
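Six1/Eya2 binding was read as AlphaScreen signal after compounds were pinned into GST-Six1 plus His-tagged Eya2 (5X stock 250/500 nM) in pH 8.0 Tris/NaCl/TCEP buffer, beads added, then incubated 1 h, 37 C, dark.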
An asterisk follows results filed as active. Hits are enriched below; roughly 18% of the tested compounds scored in any of these assays. Unless noted, the call rests on the fitted dose curve; in most records, active means well fitted curve in the direction sought with a large enough effect; inconclusive means small, poorly fitted or top-dose-only effect, or another doubt; inactive means no such curve, though single readings can be large; an effect the other way counts as inactive or inconclusive. On the % scale 0 is the no-effect control and ±100 the full control effect.

What do the screens show for `CN(C)c1ccc(-c2[nH][nH]c(=O)c2NC(=O)c2ccccn2)cc1`?
CtBP-E1A blk: inconclusive; TDP1 cell CPT: inconclusive; IL-1B inflam inh: -7.5; TDP1 cell noCPT: inconclusive; Six1-Eya2 blk: -22.0

What do the screens show for `CC(=O)c1cccc(NC(=O)Nc2sc3nc4n(c(=O)c3c2C)CCC(C)CC4)c1` (centres undefined)?
TDP1 block: 0.0%; TDP1 cell CPT: inconclusive; TDP1 cell noCPT: 8.2µM*

How did CC(C)CCNC(=O)c1ccc(Cl)c(N)c1 do in these assays?
TDP1 block: -1.2%

Results for C[C@@]12CCC3c4ccc(OS(=O)(=O)O)cc4CCC3C1CCC2O (some centres undefined) ?
TDP1 block: 3.6%; TDP1 cell CPT: 0.8%; TDP1 cell noCPT: -2.8%

What do the screens show for `O=C(c1cnn2c(C(F)(F)F)cc(-c3cccs3)nc12)N1CCN(C(c2ccccc2)c2ccccc2)CC1`?
TDP1 block: 0.0%; CtBP-E1A blk: -3.8; TDP1 cell CPT: 9.2µM*; IL-1B inflam inh: -29.1; TDP1 cell noCPT: 13µM*; Six1-Eya2 blk: -3.4

Results for COc1cccc(C(=O)N2C(C(=O)O)CSC2c2ccccc2Cl)c1 (centres undefined) ?
TDP1 block: 2.6%; CtBP-E1A blk: 11.7; TDP1 cell CPT: -2.9%; IL-1B inflam inh: 25.3; TDP1 cell noCPT: 2.7%; Six1-Eya2 blk: -0.7

How did O=C(NC12CC3CC(CC(C3)C1)C2)c1ccc(-c2ccc(Cl)cc2)o1 do in these assays?
TDP1 block: 2.7%; CtBP-E1A blk: 6.9; TDP1 cell CPT: 23.1µM*; IL-1B inflam inh: -27.3; TDP1 cell noCPT: 18.4µM*; Six1-Eya2 blk: -2.9

How did COc1cc(OC)cc(-c2nnc(NC(=O)CCS(=O)(=O)c3ccccc3)o2)c1 do in these assays?
CtBP-E1A blk: -13.0; TDP1 cell CPT: inconclusive; IL-1B inflam inh: -72.4*; TDP1 cell noCPT: 16.4µM*; Six1-Eya2 blk: -24.0

How did Cc1noc(C)c1S(=O)(=O)Nc1ccc(O)c2c(=O)cc(-c3ccccc3Cl)oc12 do in these assays?
CtBP-E1A blk: -0.7; TDP1 cell CPT: -18.8%; IL-1B inflam inh: 19.3; TDP1 cell noCPT: inconclusive; Six1-Eya2 blk: -1.6

What do the screens show for `Cc1sc(NC(=O)/C=C/c2ccc3c(c2)OCO3)nc1-c1ccccc1`?
TDP1 block: 3.0%; CtBP-E1A blk: 18.6; TDP1 cell CPT: 14.6µM*; IL-1B inflam inh: -22.3; TDP1 cell noCPT: 16.4µM*; Six1-Eya2 blk: 5.2

What do the screens show for `O=C(C[C@@H]1CC[C@@H]2[C@H](COC[C@H](O)CN2S(=O)(=O)c2ccccc2)O1)Nc1ccccc1`?
CtBP-E1A blk: -0.2; TDP1 cell CPT: inconclusive; IL-1B inflam inh: inconclusive; TDP1 cell noCPT: inconclusive; Six1-Eya2 blk: -1.2

How did CCC(=O)NC(c1ccc(C)cc1)c1cc([N+](=O)[O-])c2cccnc2c1O (centres undefined) do in these assays?
TDP1 block: 0.5%; CtBP-E1A blk: -86.6*; TDP1 cell CPT: inconclusive; IL-1B inflam inh: 41.8; TDP1 cell noCPT: 20.6µM*; Six1-Eya2 blk: -84.9*

What do the screens show for `CC(C)c1ccc(NC(=O)CC2NCCNC2=O)cc1` (centres undefined)?
TDP1 block: -4.5%; TDP1 cell CPT: 3.4%; TDP1 cell noCPT: -13.5%

How did CCOC(=O)c1sc(NC(=O)CSC(=S)N2CCN(C)CC2)nc1C do in these assays?
TDP1 block: 6.8%; CtBP-E1A blk: 2.2; TDP1 cell CPT: 25.9µM*; IL-1B inflam inh: inconclusive; TDP1 cell noCPT: 18.4µM*; Six1-Eya2 blk: -24.1
